Assay outcomes: PubChem, several laboratories
Shown are actives, neighbours in structure and some others; about 2.1% of the full set was active somewhere.
TPT1 inhibitor: C. albicans TPT1 enzyme inhibition | recombinant caTPT1, FP RNA substrate dephosphorylation | inhibition, % at 5 µM | AID 1962 | 300,000 compounds, 0.81% hits;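 active = inhibition above the mean of all tested compounds plus 3 SD, set per screening campaign, cut at about 24% in these data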
HNF4A DNA FP: change in binding of human HNF4 alpha to DNA; activity change, % at 10 µM; 360,000 compounds, 0.3% hits; HNF4a-FITC DNA binding, fluorescence polarization, 1 h; AID 1224865; in the data active = activity change above about 30%, passing the limit was not always enough
Target sequence (P41235 whole entry, looked up): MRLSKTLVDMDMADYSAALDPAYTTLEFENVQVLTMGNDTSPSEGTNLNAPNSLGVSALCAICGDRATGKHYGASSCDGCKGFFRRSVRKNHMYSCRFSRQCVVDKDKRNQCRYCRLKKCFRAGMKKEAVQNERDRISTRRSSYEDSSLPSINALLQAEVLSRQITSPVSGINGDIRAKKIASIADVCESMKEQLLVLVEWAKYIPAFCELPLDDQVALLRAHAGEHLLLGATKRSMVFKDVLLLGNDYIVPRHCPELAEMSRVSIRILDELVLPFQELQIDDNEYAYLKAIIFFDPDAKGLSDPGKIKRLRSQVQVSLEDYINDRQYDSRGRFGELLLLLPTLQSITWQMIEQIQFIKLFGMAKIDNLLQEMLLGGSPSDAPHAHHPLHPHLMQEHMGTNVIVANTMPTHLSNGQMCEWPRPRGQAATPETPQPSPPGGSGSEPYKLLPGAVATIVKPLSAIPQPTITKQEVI
Rpn11 block: inhibitors of human proteasome Rpn11; O00487; human 26S proteasome, Ub4-pepOG fluorescence polarization; 20S core pre-blocked with epoxomicin; inhibition, % at 20 µM; 360,000 compounds, 0.59% hits; AID 588493;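 active = inhibition at 20 µM, scaled to each plate's controls, above about 33%, limit read from the data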
Myeloid diff MLP: myeloid differentiation induction | ER-HoxA9 myeloid progenitors, lysozyme-GFP differentiation, flow cytometry | 360,000 compounds, 1% hits | calls only at 10 µM | AID 624256;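 active = normalized GFP-positive differentiation at or above the plate's own cutoff, the solvent-only control mean plus 3 SD; inconclusive = no clear call, values can overlap the other calls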;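 also: cells exposed to compound for four days before flow analysis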
A number is an active result; n = inactive; u = inconclusive; x = not tested or not shown; + = active, no number; ! = not active in a repeat.

SMILES | TPT1 inhibitor | HNF4A DNA FP | Rpn11 block | Myeloid diff MLP
CCCCNc1ccc2nsnc2c1[N+](=O)[O-] | n | n | n | n
O=C(OCc1cccc(Cl)c1)c1cc(S(=O)(=O)N2CCCCC2)ccc1N1CCOCC1 | n | n | n | +
CC(NC(=O)C1CCN(S(=O)(=O)c2cccc3cccnc23)CC1)c1ccccc1 (configuration not stated) | n | n | n | +
CCCc1cc(C(=O)N(C)CC(=O)Nc2ccc(OCC)c(OCC)c2)sc1C | n | n | n | n
COC(=O)/C(=C/Nc1ccc(O)cc1)[N+](=O)[O-] | n | n | n | n
Cc1ccccc1C(=O)Nc1cc(S(=O)(=O)N2CCOCC2)ccc1N1CCN(C)CC1 | x | n | n | n
COCCOCC(=O)Nc1ccc(S(=O)(=O)Nc2cc(C)nc(C)n2)cc1 | n | n | n | +
Cc1cccc(C)c1NC(=O)C1(C)CN(S(C)(=O)=O)CC(=O)N1CC(F)(F)F (configuration not stated) | x | n | x | n
Cc1ccc(-c2cc(-c3ccc(C)o3)nc(N)c2C#N)cc1 | n | n | n | +
OC1NC(=S)N(c2ccccc2)C1O (configuration not stated) | n | n | n | n
CCCCn1c(=N)n(CC(O)COc2cccc(C)c2)c2ccccc21 (configuration not stated) | n | n | n | +
Cc1ccc(/C=N/NC(=O)c2cccc(NC(=O)c3ccccc3C)c2)o1 | n | n | n | +
Nc1cc(=O)[nH]c(SCC(=O)Nc2cccc([N+](=O)[O-])c2)n1 | n | n | n | +
Cc1ccc(S(=O)(=O)/N=C2/NC(=O)/C(=C/c3cc([N+](=O)[O-])ccc3O)S2)cc1 | 64 | n | x | n
CC(Sc1ccc([N+](=O)[O-])cn1)C(=O)Nc1nccs1 (configuration not stated) | n | n | n | x
O=C(COc1cccc(Cl)c1)Nc1cc(S(=O)(=O)N2CCOCC2)ccc1N1CCOCC1 | n | n | n | +
CN1CCCN(C(=O)Cc2c(Cl)cccc2Cl)c2nc3ccccc3nc21 | n | n | n | +
CN(C)c1ccc(/C=C(\C#N)C(=O)NCc2ccco2)cc1 | 43 | x | x | x
CN(C)c1nc(-c2ccccc2)c2cnn(Cc3ccccc3)c2n1 | n | n | n | n
O=C(NNc1ccc(O)cc1)c1ccc(Br)cc1 | n | n | n | n
COc1cc(C2C3=C(CC(c4ccco4)CC3=O)Nc3ccccc3N2C(C)=O)cc(OC)c1OC (configuration not stated) | n | n | n | n
O=C1OC(Nc2ccc3c(c2)OCO3)c2ccccc21 (configuration not stated) | n | n | n | +
CCOC(=O)C1CCN(CC(O)COc2ccc(C(C)(C)C)cc2)CC1 (configuration not stated) | n | n | n | +
CN(C)C(=O)c1cccc(-c2cnc3c(NC=O)cc(-c4ccccc4N(C)C)cn23)c1 | x | n | n | +
CCS(=O)(=O)c1ccc(OC)c(N=Nc2ccc(O)c3ncccc23)c1 | n | n | n | n
SMILES | TPT1 inhibitor | HNF4A DNA FP | Rpn11 block | Myeloid diff MLP
Cc1ccc(S(=O)(=O)N(C)C)cc1NC(=O)COC(=O)c1ccc2c(c1)NC(=O)CS2 | n | n | n | n
O=C1CC(/C=C/c2ccco2)=Nc2ccccc2N1 | n | n | n | +
O=C(COc1ccccc1Cl)Nc1ccc(N2CCN(C(=O)c3ccccc3)CC2)cc1 | n | n | n | n
Cc1cccc(-c2nc(Nc3ccc(N4CCOCC4)cc3)c3ccccc3n2)c1 | n | n | n | n
CC(C)(C)NCC(O)COc1ccccc1C1CCCC1 (configuration not stated) | n | n | n | +
O=C(Nc1nc(-c2ccccn2)cs1)c1cc(S(=O)(=O)N2CCOCC2)ccc1F | x | n | n | +
NNC(=O)c1csc(-c2ccc(C(F)(F)F)cc2Cl)n1 | n | n | n | +
CCN(CC)S(=O)(=O)c1cc(NC(=O)C(C)N2CCc3ccccc32)ccc1C (configuration not stated) | n | n | n | +
CCc1nnc(NS(=O)(=O)c2ccc(NC(=S)NC(=O)c3ccc(F)cc3)cc2)s1 | n | n | n | n
CCCC(=O)Nc1sc2c(c1C#N)CC(C)(C)NC2(C)C | n | n | n | n
CC(C)OC(=O)c1cc(C(=O)c2cc(F)ccc2O)coc1=N | n | n | n | +
CCOc1ccccc1N1CCN(C(=O)/C=C/c2cccc([N+](=O)[O-])c2)CC1 | n | n | n | +
COc1cccc(-c2c(-c3cc(OC)cc(OC)c3)n(C)c3ccc(-c4cnc(N5CCOCC5)nc4)cc23)c1 | x | n | n | +
CCOC(=O)c1sc2nc(CSc3ccccc3Cl)[nH]c(=O)c2c1C | n | n | x | n
CCNCCC(CCC(C)C)c1ccc2c(c1)OCO2 (configuration not stated) | n | n | n | n
O=C1OC(Nc2ccc(F)c([N+](=O)[O-])c2)c2ccccc21 (configuration not stated) | n | n | n | n
CNC(=O)NC(=O)CSc1nc2ccccc2n1CCOC | n | n | n | n
CC1=NN(c2ccc(Br)cc2)C(=O)/C1=C/c1ccc(-c2ccccc2C(=O)O)o1 | n | n | n | n
O=C(c1ccc([N+](=O)[O-])o1)N1CCN(c2nc3c(F)cc(F)cc3s2)CC1 | n | n | n | n
COc1ccc(-n2c(SCC(=O)Nc3ccc4c(c3)OCO4)nc3ccccc3c2=O)cc1 | n | n | n | +
COc1ccccc1NC(=O)c1ccc(-c2ccc(Br)cc2)o1 | n | n | n | +
NNC(=O)c1cc2c(N3CCC(Cc4ccccc4)CC3)ncnc2s1 | n | n | n | +
C[C@H](CO)N1C[C@H](C)[C@@H](CN(C)S(=O)(=O)c2ccccc2)Oc2ccc(NC(=O)CCC(F)(F)F)cc2C1=O | x | n | n | n
Cc1ccc(NC(=O)Nc2nc(-c3ccc(C)s3)cs2)cc1 | n | n | n | n
CC(=O)NC(c1cccs1)c1cc([N+](=O)[O-])c2cccnc2c1O (configuration not stated) | n | n | 40.2 | n
SMILES | TPT1 inhibitor | HNF4A DNA FP | Rpn11 block | Myeloid diff MLP
COc1ccc(-n2c(C)nnc2SCC(=O)N2CCOCC2)cc1 | n | n | n | n
CCOc1cc(NS(=O)(=O)c2ccc(OC)cc2)c(OCC)cc1NC(=O)c1ccco1 | n | n | n | +
CCOC(=O)c1c(C)[nH]c(C)c1S(=O)(=O)NCCc1sccc1C | n | n | n | +
O=C(/C=C/c1ccncc1)c1cc(Cl)ccc1O | n | n | n | +
CC(C)(C)c1cc(C(=O)Nc2ccccc2)ccn1 | n | n | n | n
Cc1ccccc1N1C(N)=NC(N)=NC1(C)C | n | x | x | +
Nc1ccc2cc3ccccc3cc2c1 | x | n | x | +
CCn1c(-c2ccc(C(C)(C)C)cc2)n[nH]c1=S | n | n | n | n
Nc1nnc(CCC2CCCCC2)s1 | n | n | n | n
CCOc1ccc(Nc2nc3c(C)cccc3cc2C#N)cc1 | n | n | n | +
c1ccc(Cc2cc[n+](Cc3ccccn3)cc2)cc1 | n | n | n | +
COc1ccc(-c2[nH]ncc2CN2CCN(C(=O)c3cccs3)CC2)c(F)c1 | n | n | n | +
